# Results taken from the supplement of paper PMC5641865, “A screen for kinase inhibitors identifies antimicrobial imidazopyridine aminofurazans as specific inhibitors of the Listeria monocytogenes PASTA kinase PrkA” (The Journal of Biological Chemistry, 2017).
# ± gives the standard deviation of the averaged measurements.
# Tested on: Listeria monocytogenes 10403S
# Assay: growth inhibition relative to ceftriaxone-alone control; higher = stronger potentiation of ceftriaxone growth inhibition
# Conditions: 10 µM; ceftriaxone 1 ug/ml; 12 h
# 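Also: End-point A600 read in BHI broth at 37 °C with 2% DMSO, inhibition computed as (1 − OD with compound plus ceftriaxone ÷ OD with ceftriaxone only) × 100.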
row,Structure (SMILES),growth inhibition [%]
1,c1ccc(COc2ccc(Nc3ncnc4ccc(-c5ccco5)cc34)cc2)cc1,-9.94 ± 12
2,COc1ccc2[nH]c3c4[nH]c5ccc(OC)cc5c4c4c(c3c2c1)C(=O)NC4=O,-8.86 ± 4.5
3,CC(C)c1cnn2c(NCc3ccccc3)cc(NCCCCCCN)nc12,102 ± 5.9
4,Cc1cc(Nc2cc(N3CCN(C)CC3)nc(/C=C/c3ccccc3)n2)n[nH]1,85.7 ± 18
5,C[C@@H]1CN(CC(=O)Nc2ccc3c(c2)Cc2cccc(-c4cc(=O)cc(N5CCOCC5)o4)c2S3)C[C@H](C)O1,27.5 ± 4.1
6,C=CC(=O)Nc1cccc(Sc2nc(Nc3ccc(N4CCN(C)CC4)cc3)ncc2Cl)c1,94.1 ± 1.1
7,O=C1Nc2ccccc2/C1=C/Nc1ccc2[nH]c(=O)[nH]c2c1,7.54 ± 1.1
8,COc1cccc(-n2ncc3c(N/N=C/c4ccc(C(=O)NCCN(C)C)cc4)ncnc32)c1,0.231 ± 2.8
9,Cc1cc(Cl)cc2c1NC(=O)C2=NNc1ccc(S(N)(=O)=O)cc1,-9.29 ± 7.3
10,Nc1ccc(C(=O)Nc2cccc(-c3nc(N4CCOCC4)c4oc5ncccc5c4n3)c2)cn1,31.1 ± 1.6
11,CCc1cc(Nc2nccc(-c3c(-c4ccc(OC)c(C(=O)Nc5c(F)cccc5F)c4)nc4ccccn34)n2)c(OC)cc1N1CCC(N2CCN(S(C)(=O)=O)CC2)CC1,24.5 ± 8
12,COc1ccc(-c2nn3ncccc3c2-c2ccnc(Nc3ccc4c(c3)OCCO4)n2)cc1,-7.96 ± 4.1
13,CCCCCCCCCCCCc1ccc(S(=O)(=O)Nc2nncs2)cc1,93.5 ± 11
14,C[C@@H](N)[C@H]1CC[C@H](C(=O)Nc2ccncc2)CC1,24.6 ± 17
15,CNC(=O)c1cc(COc2nnc(Nc3ccc(Cl)cc3)c3ccoc23)ccn1 [Telatinib (BAY 57-9352)],22.8 ± 32
16,O=C(Nc1cc(C(F)(F)F)cc(C(F)(F)F)c1)c1cc(Cl)ccc1O,97.6 ± 0.39
17,CN(c1ccc(NC(=O)NCCN2CCOCC2)cc1)c1ccnc(Nc2ccc(CS(C)(=O)=O)cc2)n1,-5.31 ± 3
18,COc1ccc(COc2cc3oc(=O)c4cc(C(C)O)ccc4c3cc2OC)cc1 (stereo not drawn) [Palomid 529],18 ± 10
19,CCCS(=O)(=O)Nc1ccc(F)c(C(=O)c2c[nH]c3ncc(Cl)cc23)c1F,24.2 ± 22
20,O=C(Cc1ccc(-c2ccc(OCCN3CCOCC3)cc2)cn1)NCc1ccccc1,33.6 ± 8.5
21,Cc1cc(-c2ccccn2)cc(C)c1/C=C/c1cncc(-c2nn[nH]n2)c1,-7.47 ± 9.6
22,CS(=O)(=O)CCNCc1ccc(-c2ccc3ncnc(Nc4ccc(OCc5ccccc5)c(C(F)(F)F)c4)c3c2)o1,-5.15 ± 0.36
23,Cc1cc(O)cc(C)c1/C=C/c1cncc(C(=O)N(C)C)c1,-3.75 ± 3.3
